# Shown are actives, neighbours in structure and some others; about 4.3% of the full set was active somewhere.
# AF4-AF9 inh – blocks AF4 peptide binding to human AF9; P42568; AlphaScreen, biotin-AF4 peptide binding to FLAG-AF9; inhibition, % at 10 µM; 350,000 tested, 0.47% active; AID 651704;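 active = every replicate reaching a set inhibition limit, whatever the replicate mean, cut at about 25% in these data; inconclusive = mean inhibition reaches that limit but some replicates miss it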;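 note: 0% = plate neutral control median and 100% = total signal loss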
# MITF act – increases MITF-driven TRPM1 promoter luciferase signal; SK-MEL-5 TRPM1-promoter luciferase, 24 h; % of positive control, neutral wells = 0; activation, % at 12.5 µM; 300,000 tested, 0.75% active;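 active = mean activation of at least 80% with every replicate also reaching 80%; inconclusive = mean reaches 80% but some replicate falls short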;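 note: 0% = neutral control wells and 100% = parthenolide positive control wells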
# SMARCA2 act – SMARCA2 function activation, primary screen; activation, % at 9.1 µM; AID 652017; 370,000 tested, 1% active; MG213 cells, MMTV-luciferase reporter, dexamethasone, overnight; in the data active = activation above about 7.8%;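 note: 0% = vehicle wells and 100% = reference activator wells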
# FGF22 binding – binders of recombinant human FGF22 by thermal shift | AID 651658 | activity (Tm shift, normalised), % at 9.99 µM | Q9HCT0 | SYPRO orange fluorescence; percent of sucrose octasulfate shift, DMSO zero | 340,000 tested, 1.5% active;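 active = mean Tm shift, scaled 0 neutral to 100 positive control, at about 1.3% or above, every replicate too, limit read from the data; inconclusive = no clear call, values can overlap the other calls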
# Target sequence (Q9HCT0 whole entry, looked up): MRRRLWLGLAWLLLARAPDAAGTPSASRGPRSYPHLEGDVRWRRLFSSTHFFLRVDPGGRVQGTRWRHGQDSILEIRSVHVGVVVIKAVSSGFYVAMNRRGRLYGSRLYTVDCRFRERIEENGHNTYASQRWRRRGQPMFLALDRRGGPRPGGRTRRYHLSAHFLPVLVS
# esBAF inh – SWI/SNF esBAF complex inhibition | 350,000 tested, 2% active | reporter increase, % at 12.5 µM | mouse ES cells, Bmi1-luciferase knock-in reporter, 24 h; 100% = twice the neutral-well signal | AID 602393; in the data active = activation above about 40%; inconclusive = no clear call, values can overlap the other calls;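 note: 0% = median of the plate's neutral control wells and 100% = double that signal; a rise in the Bmi1 reporter signal indicates esBAF inhibition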
# Wnt bcat act – activators of Wnt/beta-catenin signaling. Wnt/beta-catenin reporter cell assay, activator, plate reader. activation, % at 9.35 µM. 300,000 tested, 1.2% active; in the data active = activation above about 30%, passing the limit was not always enough; inconclusive = no clear call, values can overlap the other calls;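 note: 0% = neutral control wells and 100% = positive control wells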
# * marks the source's active call; other numbers are inactive results; ? = inconclusive; / = no result given.
SMILES,AF4-AF9 inh,MITF act,SMARCA2 act,FGF22 binding,esBAF inh,Wnt bcat act
Cc1ccc(CNC(=O)Nc2ccccc2)c(C)c1,-18,118*,2,0,71*,11
C[C@H](NC(=O)C[C@H]1C=C[C@@H](NC(=O)CN2CCOCC2)[C@@H](CO)O1)c1ccccc1,0,/,/,1,-1,/
Cc1ccc(NC(=O)c2ccccc2F)c(NC(=O)c2ccccc2F)c1,-4,/,7,0,58*,26
Cc1cccc(N/N=C/c2ccc(C)s2)c1,9,104*,4,0,74*,6
C[C@H]1CN([C@@H](C)CO)C(=O)Cc2cc(NC(=O)Nc3ccc(C(F)(F)F)cc3)ccc2O[C@H]1CN(C)S(=O)(=O)c1cn(C)cn1,4,/,/,-1,-1,/
O=C(N[C@H]1CC[C@@H](CCNS(=O)(=O)c2ccc(F)cc2)O[C@@H]1CO)C1CCOCC1,3,/,/,0,1,/
OC(c1ccccc1)c1ncc(-c2ccccc2F)[nH]1 (stereo unspecified),1,/,8,0,62*,9
COc1ccc(/C(O)=C2/C(=O)C(=O)N(c3ncccn3)C2c2ccc(OC)cc2)cc1 (stereo unspecified),-2,11,-1,1,/,-7
Cc1nc(C(C)NC(=O)CCc2nnc(CCCc3ccccc3)o2)c(C)s1 (stereo unspecified),-2,100*,5,0,70*,64*
COc1ccc(-c2nc(-c3ccccc3OC)no2)cc1OC,/,/,4,/,55*,/
Cc1c(NC(=O)CN2CCC(C(N)=O)CC2)cccc1[N+](=O)[O-],-2,-9,0,43*,/,2
O=C(CCCN1CCOCC1)c1ccc2c(c1)OCCO2,/,35,4,/,50*,/
CCCN1[C@@H]2c3ccc(/C=C/c4ccccc4)c(=O)n3C[C@@H]2[C@@H](CO)[C@@H]1C(=O)NCc1ccncn1,-2,/,/,/,4,/
COc1cccc(NC(=O)N2C[C@@H](O)COC[C@H]3O[C@H](CC(=O)NC4CCCC4)CC[C@@H]32)c1,-5,/,/,0,-4,/
O=c1cc(-c2ccc(O)cc2)oc2ccc(O)cc12,/,78,7.9*,0,37,56*
COc1cc(CN2CCN(c3ccccc3F)CC2)c([N+](=O)[O-])cc1OC,8,1,-3,44*,/,-5
CCN(CC)C(=O)C1=C(C)N(CCC2=CCCCC2)C(=O)C(CC(=O)NC2CCCC2)C1 (stereo unspecified),0,/,-5,0,2,-5
CN1C(=O)c2cc(NC(=O)C3CCCCC3)ccc2OC[C@@H]2O[C@H](CC(=O)NCC3CCCCC3)CC[C@H]21,-2,/,/,-1,/,/
C[C@H](CO)N1C[C@H](C)[C@H](CN(C)C(=O)Nc2ccccc2)Oc2ccc(NS(C)(=O)=O)cc2C1=O,-10,/,/,0,3,/
CSc1nsc(SCC(=O)N2CCCCC2)n1,-2,52,3,0,51*,14
COC(=O)c1c(-c2ccc(OC)cc2)sc2cc3c(cc12)OCO3,-4,92*,6,0,49*,33*
C[C@@H]1CCCCO[C@@H](CN(C)Cc2ccncc2)[C@H](C)CN([C@@H](C)CO)C(=O)c2cc(NC(=O)Nc3ccc4c(c3)OCO4)ccc2O1,5,/,/,0,62*,/
C[C@@H]1CN([C@@H](C)CO)C(=O)c2cc(NC(=O)Nc3ccc(F)cc3)ccc2O[C@@H]1CN(C)S(=O)(=O)c1ccc(F)cc1,3,/,/,-1,4,/
O=C(NCCCCCCNC(=O)c1cccs1)c1cccs1,-3,7,2,0,/,26
CC(=O)c1ccc(OCc2cc(C(=O)N(C)Cc3ccccn3)no2)cc1,0,99*,2,0,104*,19
SMILES,AF4-AF9 inh,MITF act,SMARCA2 act,FGF22 binding,esBAF inh,Wnt bcat act
CCOC(=O)c1ccc(COC(=O)CNS(=O)(=O)c2ccccc2)cc1,-3,10,1,0,/,-1
CCCCCCSc1nsc(NC(C)=O)n1,/,67,3,/,60*,/
C[C@H]1CN([C@@H](C)CO)C(=O)c2cccc(NC(=O)Nc3ccc(C(F)(F)F)cc3)c2O[C@H]1CN(C)S(=O)(=O)c1ccc(Cl)cc1,0,/,/,0,7,/
CN1CCN(C(=O)/C(=C\c2cccs2)NC(=O)c2ccccc2)CC1,-10,-2,2,27*,-4,3
CC(C)CC#Cc1cnc2c(c1)C(=O)N([C@H](C)CO)C[C@H](C)[C@@H](CN(C)S(=O)(=O)c1cccs1)O2,4,/,/,0,3,/
COC(=O)CSc1nc(NCc2ccccc2)nc(N(C)C)n1,0,-9,-2,43*,-3,-1
Cc1ccccc1S(=O)(=O)NCC[C@H]1CC[C@H](NC(=O)C2CCCC2)[C@H](CO)O1,0,/,/,-1,6,/
COCc1cc(C)nc(OCC(=O)N/N=C/c2ccccc2O)c1C#N,-3,-6,-2,44*,/,10
NC(=O)c1sc(=S)n(-c2ccc(Br)cc2)c1N,-1,-8,1,-1,1,-2
CCCC1Oc2ccccc2C(=O)N(CC(=O)c2ccc3c(c2)OCCO3)C1=O (stereo unspecified),1,67,1,0,60*,1
C[C@H]1CN([C@@H](C)CO)C(=O)Cc2cc(NC(=O)Nc3ccc(C(F)(F)F)cc3)ccc2O[C@H]1CN(C)C,2,/,/,-1,2,/
COc1ccc(/C=N/Nc2nc(C)nc(N)n2)cc1,2,32,3,0,55*,6
COc1ccc2c3c(n(C)c2c1)[C@@H](CO)NCC31CCN(C(=O)c2cccc(F)c2)CC1,4,/,/,0,/,/
CCCCn1c(N)c(N(CC)C(=O)c2cc(S(=O)(=O)N3CCN(CC)CC3)ccc2Cl)c(=O)[nH]c1=O,-1,-5,-1,0,-5,1
Cc1ccc(O)c(CN(C)Cc2cc(C)ccc2O)c1,11,72,4,0,51*,25
COc1ccccc1C1N(c2cc(Cl)ccc2OC)C(=O)C2CCCN21 (stereo unspecified),1,-15,-1,0,-3,-1
O=C(NC1CCC(O)CC1)c1ccc2c(c1)S(=O)(=O)N=C1CCCCCN12 (stereo unspecified),-1,17,-1,0,46*,-1
COc1ccc(-c2c[n+]3c(n2-c2c(C)n(C)n(-c4ccccc4)c2=O)CCCCC3)cc1,-5,0,-6,43*,-11,-16
CCOc1ccc(C2=C(C=C(C#N)C#N)C(c3ccccc3)c3ccccc3O2)cc1 (stereo unspecified),10,-17,-3,0,/,-1

# Source: PubChem (several laboratories)
